Out of some 410,000 compounds screened, about 5,000 (1.2%) were called active. Inconclusive results (about 13%) are left out. Only a selection was taken, and actives are over-represented in it overall. A number with no mark means an inactive call. Calls follow the shape of the dose curve; as a rule, active = well fitted inhibition curve with a large enough effect; inconclusive = small, poorly fitted or top-dose-only effect; inactive = no such curve, though single readings can be large or run the other way.
Experiment: qHTS for Inhibitors of TGF-b; also: nearly all actives have a fitted effect of over 65% in size
Settings: HepG2 CAGA-GFP TGF-b/SMAD3 reporter, GFP fluorescence, 18 h, TGF-beta stimulated, 500 pg/mL final; series mostly up to 46.1 µM; activity, negative = inhibition: at the top concentration
How it was run: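 Cell-based qHTS in HEPG2 carrying a CAGA-GFP Smad reporter; compounds added before 500 pg/mL final TGF-beta, 18 h incubation at 37 degrees C, GFP fluorescence quantified per cell by imaging cytometry.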
% is scaled to controls: 0 for no effect and ±100 for the full control effect; potency is read from the fitted curve at half-maximal effect.

Row | SMILES | activity, negative = inhibition [%] | Potency
1 | Cc1cccc(NC(=O)Cn2cc(S(=O)(=O)Cc3ccccc3Cl)c3ccccc32)c1 | 0 | 
2 | CCOC(=O)c1c(C)[nH]c(CCC(=O)Nc2ccc(OC)c(OC)c2)c1C | -4.89 | 
3 | CCOc1ccc(CNC(=O)c2ccc(CS(=O)c3ccccc3)o2)cc1 (stereo not drawn) | -1.57 | 
4 | CSc1ccc(C2c3c(oc4ccccc4c3=O)C(=O)N2CCCN2CCOCC2)cc1 (stereo not drawn) | 16.9 | 
5 | N#C/C=C/N1CCN(Cc2ccc3c(c2)OCO3)CC1 | 1.39 | 
6 | Cc1ccc(Cl)cc1N(C)C(=O)Cn1nc(Cc2cccnc2)c2ccccc2c1=O |  | 12.6 µM (active)
7 | Oc1cccc2cc(-c3ccncc3)cnc12 |  | 3.55 µM (active)
8 | CC(=O)c1ccc(NC(c2ccc(F)cc2)c2nnc(-c3ccccc3)o2)cc1 (stereo not drawn) | 0.279 | 
9 | COc1cc(NC(=O)c2cc(C3CC3)nc3c2c(C)nn3-c2ccccc2)cc(OC)c1 | 6.51 | 
10 | Cc1ccccc1C(=O)N(Cc1ccc(N(C)C)cc1)CC1CCCO1 (stereo not drawn) | -0.952 | 
11 | CCOc1ccc(N2CC(c3nc4ccccc4n3CCOc3ccc(OC)cc3)CC2=O)cc1 (stereo not drawn) | -16.7 | 
12 | C/C(=N/Nc1ccc(Cl)cc1)c1cnnc(-c2ccccc2)n1 | 0.78 | 
13 | Cc1ccccc1C(=O)Nc1cc(C)c(O)c(-c2nc3ccccc3o2)c1 | -8.84 | 
14 | CCC(C)NC(=O)Cn1c(=O)n(-c2ccc(Cl)cc2)c(=O)c2c3c(sc21)CCCC3 (stereo not drawn) | -12.6 | 
15 | O=C(CCc1nc(CN2CCN(S(=O)(=O)c3ccc(F)cc3)CC2)no1)N1CCCCC1 | 15.1 | 
16 | COc1ccc(SCc2cc(=O)c3ccc(C)c(C)c3[nH]2)cc1 | 22.7 | 
17 | C=C(C)C(=O)O[C@H]1C/C(C)=C\C(=O)/C=C(\C)[C@H](O)[C@@H]2OC(=O)C(=C)[C@@H]21 |  | 3.55 µM (active)
18 | O=c1cc(CN2CCCCCCC2)c2c(ccc3ccccc32)o1 | 0.276 | 
19 | COc1ccc(CN2CCC(=O)c3ccccc3S2(=O)=O)cc1 | -1.44 | 
20 | Fc1ccccc1Cc1ccc(Cl)nn1 | -7.59 | 
21 | Cc1oc2c(c1C(=O)N1CCOCC1)C(=O)c1ccccc1C2=O |  | 4.47 µM (active)
22 | Oc1c(CN2CCN(c3ccc(F)cc3)CC2)cc(Cl)c2cccnc12 |  | 7.08 µM (active)
23 | OCC1OC(n2cnc3c(N4CCCC4)ncnc32)C(O)C1O (stereo not drawn) |  | 2.82 µM (active)
24 | COc1cccc(-c2cnc(C(O)c3ccccc3OC)[nH]2)c1 (stereo not drawn) | 1.48 | 

Row | SMILES | activity, negative = inhibition [%] | Potency
25 | COc1ccc(/C=C/c2noc(-c3ccccc3O)n2)cc1OC | -13.3 | 
26 | CC(C)Cn1c(N)c(C(=O)NCc2cccs2)c2nc3ccccc3nc21 |  | 15.8 µM (active)
27 | COc1ccc(-c2cnc(SCCNC(=O)c3ccc4c(c3)OCO4)[nH]2)cc1 | -2.86 | 
28 | COCCNc1nc(NCc2ccc(NC(C)=O)cc2)c2sccc2n1 | -2.45 | 
29 | Cc1ccc2nc(/C(C#N)=C/c3ccccc3F)[nH]c2c1 | -31.6 | 
30 | O=C1CSC2(C(=O)N(Cc3ccccc3)c3ccccc32)N1c1cccc(F)c1 (stereo not drawn) | -24.9 | 
31 | O=S(=O)(c1cccc(C(F)(F)F)c1)N1CCN(c2nc(-c3cccs3)nc3ccccc23)CC1 | 1.02 | 
32 | O=C(C1COc2ccccc2O1)N(Cc1cccnc1)c1nc2c(F)cc(F)cc2s1 (stereo not drawn) | -13.3 | 
33 | COC(=O)c1ccc(OC)c(Cn2c(=O)n(Cc3ccccc3)c(=O)c3c2c2cc(OC)ccc2n3C)c1 | -1.14 | 
34 | O=C1CC(c2ccccc2)CC2=C1C(c1ccco1)n1nc(C(F)(F)F)nc1N2 (stereo not drawn) | -19 | 
35 | CCOC(=O)c1c(S(=O)(=O)N2CCC(C(=O)NCc3ccccc3OC)CC2)c(C)n(C)c1C | -11.1 | 
36 | CCOc1cc(/C=C(\C#N)C(=O)Nc2ccccc2C)ccc1OCc1cc(=O)n2nc(CC)sc2n1 | -28.7 | 
37 | CC(C)(C)c1ccc(C(=O)NCC(c2ccc(Cl)cc2)N2CCOCC2)cc1 (stereo not drawn) | -29.8 | 
38 | O=C(NCc1ccccc1)c1ccc2c(c1)nc1n2CCCCC1 | -14.4 | 
39 | CCOC(=O)C1=C(c2ccccc2)N=C2SCC(=O)N2C1c1ccc(O)c(OC)c1 (stereo not drawn) | 2.21 | 
40 | CCc1cccc(NC(=O)Cn2nc(CC)n3c(cc4cc(C)ccc43)c2=O)c1 | -2.34 | 
41 | Cc1ccccc1-c1nc(SCC(=O)N(C)c2ccccc2)c2c(=O)n(C)c(=O)n(C)c2n1 | 6.3 | 
42 | O=C(CNS(=O)(=O)c1cccc(C(F)(F)F)c1)Nc1ccccc1F | -15.6 | 
43 | CC(=O)/C(=N\Nc1ccc(Cl)cc1Cl)Sc1cccc2cccnc12 |  | 2.82 µM (active)
44 | O=C(C[C@H]1C[C@H](C(=O)N2CCOCC2)[C@@]2(CCC3CCCC3)c3[nH]c4ccc(Cl)cc4c3CCN2C1=O)NCc1ccco1 | -11.8 | 
45 | Cc1nn(-c2ccc(N3CCCCC3)nn2)c(C)c1CCC(=O)NCc1ccc(F)cc1 | -26.8 | 
46 | Cc1onc(-c2ccc(F)cc2F)c1C(=O)Nc1cccc(C(F)(F)F)c1 |  | 12.6 µM (active)
47 | C[C@@]12C(=O)N(c3cccc(Br)c3)C(=O)N1[C@H](c1ccc(Cl)cc1)[C@@H]1C(=O)N(C3CCCCC3)C(=O)[C@@H]12 |  | 11.2 µM (active)
48 | COc1ccc(OC)c(NC(=O)/C=C/c2ccc(C)o2)c1 | 39.7 | 

Row | SMILES | activity, negative = inhibition [%] | Potency
49 | O=C(NCc1cccs1)c1cc(-c2ccccn2)nc2ccc(Br)cc12 | 5.1 | 
50 | COc1ccc(Cl)cc1S(=O)(=O)N1CCC(c2ccncc2)CC1 | -14.5 | 
51 | COc1ccc2oc(=O)c(-c3cn4c(n3)sc3cc(OC)ccc34)cc2c1 | 5.81 | 
52 | COc1cc(NC(=O)c2cncc(-c3ccc(C#N)cc3)c2)cc(C(=O)Nc2cccc(C(F)(F)F)c2)c1 | -10.5 | 
53 | CCc1nccn1S(=O)(=O)c1cc(Br)ccc1Br | 3.54 | 
54 | S=C(NCC1COc2ccccc2O1)Nc1ccc(Br)cc1 (stereo not drawn) |  | 22.4 µM (active)
55 | Nc1ccccc1N | -6.36 | 
56 | CCOc1ccc(Cl)cc1-c1cc(C(=O)NCc2cccs2)[nH]n1 | 2.8 | 
57 | CC(C)Oc1ccc(NC(=O)c2cc3ccccc3o2)cc1 | -3.52 | 
58 | Cc1ccc(NC(=O)CSc2nnc3[nH]c(=O)cc(C)n23)cc1Cl | -0.795 | 
59 | COc1ccc2c(C(=O)c3ccc(C)cc3)n(CCC(N)=O)[n+]([O-])c2c1 | -22.6 | 
60 | COC(=O)c1cnn(-c2ccc(C(=O)Nc3ccc(OC(F)(F)F)cc3)cc2)c1N | -19.7 | 
61 | COc1ccccc1-c1cc(C(F)(F)F)nc(S(=O)(=O)CCCC(=O)Nc2ccc(F)cc2F)n1 |  | 3.98 µM (active)
62 | COC(=O)c1ccc(OCC(=O)NC(C)(C)C)cc1 | 4.89 | 
63 | Cc1ccc(N2CC(C(=O)Nc3ccc(N(C)C)cc3)CC2=O)cc1Cl (stereo not drawn) | 0.536 | 
64 | O=C(CSc1nc2c(c(=O)[nH]1)CN(Cc1ccc3c(c1)OCO3)CC2)Nc1cc(F)ccc1F | -4.36 | 
65 | Cc1ccc(CCNC(=O)c2ccc(CS(=O)(=O)Cc3cccc(C)c3)o2)cc1 | -36 | 
66 | Cc1cc(C)cc(NC(=S)NCCc2c[nH]c3ccccc23)c1 | -25.4 | 
67 | CCCn1ccc2c(OCC(=O)NCc3ccc(F)cc3)cccc2c1=O | -35.8 | 
68 | O=C1c2ccccc2C(=O)N1CCOc1ccc(F)cc1 | -1.94 | 
69 | CN(C)c1ccc(/C=C/C=C/c2ccnc3ccccc23)cc1 | 63 | 
70 | O=C1[C@H]2[C@@H](c3ccc(Cl)cc3)N3C(=O)N(c4cccc(F)c4)C(=O)[C@@]3(Cc3ccccc3)[C@H]2C(=O)N1C1CCCCC1 | -18.1 | 
71 | O=C(Nc1ccc([N+](=O)[O-])cc1)c1cnn2c1NC(=C1CC1)C=C2C(F)F | 5.24 | 
72 | O=S1(=O)CC(N2CCC(Cc3ccccc3)CC2)CN1Cc1ccccc1 (stereo not drawn) | -44.1 | 

Row | SMILES | activity, negative = inhibition [%] | Potency
73 | COc1ccc(C(F)(F)F)cc1NC(=O)c1sc2nc(-c3cccs3)ccc2c1N | 7.6 | 
74 | CCN(CC)S(=O)(=O)c1ccc(N2CCCC2)c(NC(=O)c2ccc([N+](=O)[O-])o2)c1 |  | 11.2 µM (active)
75 | O=C(Nc1ccc(C2CC2(Cl)Cl)cc1)c1cccc([N+](=O)[O-])c1 (stereo not drawn) |  | 15.8 µM (active)
76 | CN(C)c1nc(=Nc2cccc(Cl)c2)ss1 |  | 0.282 µM (active)
77 | O=C(CSc1ncc(-c2ccccc2)[nH]1)Nc1ccc(F)cc1F | 0 | 
78 | CCc1ccc(NC(=O)Nc2ccncc2)cc1 | -6.39 | 
79 | Cc1ccc(C)c(S(=O)(=O)n2nc(C)c(S(=O)(=O)N3CCC(C)CC3)c2C)c1 | 1.69 | 
80 | Cc1ccccc1CS(=O)(=O)CC1Nc2ccc(C(=O)NCc3ccc(Cl)cc3)cc2NC1=O (stereo not drawn) | -1.42 | 
81 | CCN1CCN(c2nc(Nc3cccc(F)c3)nc(N)c2[N+](=O)[O-])CC1 | 0.701 | 
82 | CN(C)CCNC(=O)c1ccc(-c2cn3c(-c4ccc(Oc5ccccc5)cc4)cnc3cn2)cc1 |  | 11.2 µM (active)
83 | COc1ccc(C2=CC(c3ccccc3Cl)n3nc(-c4ccc(Cl)cc4)nc3N2)cc1 (stereo not drawn) | -2.29 | 
84 | Cc1cccc(N2C(=O)N3[C@H](c4ccc(F)cc4)[C@@H]4C(=O)N(C5CCCCC5)C(=O)[C@@H]4[C@]3(Cc3ccccc3)C2=O)c1 | 17.6 | 
85 | CCOC(=O)c1ccc2c(c1)N(Cc1cccc(OC)c1)C(=O)c1ccccc1S2(=O)=O | -6.73 | 
86 | Cc1nn(CC(=O)NCCc2ccccc2)c(=O)c2c1sc1ccccc12 | -17.8 | 
87 | COc1ccc(C2C(=O)N(C3CCCCC3)CC(=O)N2Cc2ccccc2Cl)cc1OC (stereo not drawn) | 0.844 | 
88 | O=C(NCCN1CCOCC1)c1ccc2c(c1)N(Cc1cccc(Cl)c1)C(=O)c1ccccc1S2(=O)=O | -13.7 | 
89 | CCC(=O)N1N=C(c2ccc(OC)cc2)CC1c1cn(-c2ccccc2)nc1-c1cccs1 (stereo not drawn) | 2.04 | 
90 | Cc1ccc(Cl)cc1N(C)C(=O)C1CCCN(c2ncnc3onc(-c4ccc(F)cc4)c23)C1 (stereo not drawn) |  | 11.2 µM (active)
91 | O=C(C1CCCN(S(=O)(=O)c2cccc3nonc23)C1)N1CCN(c2ccccc2F)CC1 (stereo not drawn) | -8.65 | 
92 | Cc1ccc(NC(=O)c2cc3cc(C)ccc3n2C)cc1 | -0.488 | 
93 | CC(C)C12CN3CC(C(C)C)(CN(C1)C3c1ccc(OCc3ccccc3)cc1)C2=O (stereo not drawn) | 0.227 | 

Source: PubChem BioAssay AID588855 (National Center for Advancing Translational Sciences (NCATS), 2011)
